The source of these data is PubChem BioAssay (NCATS).

The structures appear in SMILES notation. Inconclusive results are not listed. A call without a number means that no potency is given here. The source made the active and inactive calls. Calls follow the shape of the full dose curve; tested in HEK293 reporter line.

The first experiment can be described thus: qHTS for Inhibitors of the Functional Ribonucleoprotein Complex (vRNP) of Lassa (LASV) Arenavirus: LASV Primary Screen - GLuc reporter signal (AID 1347082). Also: nearly all actives have a fitted effect of over 60% in size. The conditions noted are these: LASV minigenome vRNP, Gaussia luciferase reporter; series mostly up to 57.5 µM.
`COc1cc(C(O)CN)ccc1O` (stereo unspecified): the Potency entry is “inactive”.
On the same count and under the same terms, the result for `NC(=O)CN1CC(O)CC1=O` (stereo unspecified) reads “inactive”.
Consider `O=C(Cc1ccc(Cl)c(Cl)c1)N1CCCCC1CN1CCCC1` (stereo unspecified), for which the Potency entry is “inactive”.
Still for that read-out and setting: the result for `NCc1cc(=O)[nH]o1` reads “inactive”.
On the same count and under the same terms, the result for `C[C@]12CCC3C(CC[C@H]4C[C@H](O)CC[C@]34C)C1CC[C@@H]2C(=O)CO` (stereo partly specified) reads “inactive”; that for `NC1CCc2cc(O)c(O)cc2C1` (stereo unspecified), “inactive”; that for `CNCCc1ccc(O)c(O)c1`, “inactive”.
For `O=C(O)Cc1cnc[nH]1`, the Potency entry is “inactive”.
Still for that read-out and setting: the result for `NC(N)=NOCCC(N)C(=O)O` (stereo unspecified) reads “inactive”; that for `O=C(O)CC[N+](=O)[O-]`, “inactive”.
Same read-out and setting: the result for `C[C@@H](N)Cc1cnc[nH]1` reads “inactive”; that for `CC(=O)NCCc1c[nH]c2ccccc12`, “inactive”.
The same measure, in the same setting: with `CCCCc1ccc(C(=O)O)nc1` the entry was “inactive”; with `Cn1cnc(CCN)c1`, “inactive”.
As for `CC(C)Oc1cccnc1N(C)C1CCN(Cc2ccccc2)CC1`, the Potency result was “inactive”.
Consider `NCCc1c[nH]c2ccc(O)cc12`, for which the Potency entry is “inactive”.
On the same count and under the same terms, with `CNCCc1c[nH]c2ccc(O)cc12` the entry was “inactive”; with `CS(=N)(=O)CC[C@H](N)C(=O)O` (stereo partly specified), “inactive”.
The same measure, in the same setting: the result for `CCCN(CCC)C1CCc2ccc(O)cc2C1` (stereo unspecified) reads “inactive”; that for `Clc1cnc(Oc2ccc(Oc3ncc(Cl)cc3Cl)cc2)c(Cl)c1`, “inactive”; that for `c1ccc2sc(C3(N4CCCCC4)CCCCC3)cc2c1`, “inactive”.
Same read-out and setting: the result for `c1ccc(C2(c3ccccc3)CC2C2=NCCN2)cc1` (stereo unspecified) reads “inactive”; that for `C[C@]12N[C@H](Cc3ccccc31)c1ccccc12`, “inactive”.
Regarding `Cc1nccc2c1[nH]c1ccccc12`, the Potency entry is “inactive”.
Still for that read-out and setting: the result for `S=C(NC1CCCCC1)N1CCC(c2cnc[nH]2)CC1` reads “inactive”; that for `NC(CP(=O)(O)O)C(=O)O` (stereo unspecified), “inactive”.
The same measure, in the same setting: the result for `C=CCN1CC[C@]23CCCCC2[C@H]1Cc1ccc(O)cc13` (stereo partly specified) reads “inactive”.
The same measure, in the same setting: with `CCCN1CCO[C@@H]2c3cc(O)ccc3OC[C@H]21` the entry was “inactive”.
For the compound `CC(=O)[C@H]1CCC2C3CC[C@H]4C[C@H](O)CC[C@]4(C)C3CC[C@@]21C` (stereo partly specified), the Potency entry was “inactive”.
Take `CCCN1CCC[C@H](c2cccc(O)c2)C1`: the Potency result was “inactive”.
On to `O=C1CCCN1CC#CCN1CCCC1`, for which the Potency result was “inactive”.
On the same count and under the same terms, the result for `CC(C)NC(C)Cc1ccc(I)cc1` (stereo unspecified) reads “inactive”.
Consider `NCCc1c[nH]c2ccccc12`, for which the Potency result is “inactive”.
As to `NC(CCP(=O)(O)O)C(=O)O` (stereo unspecified), the Potency entry was “inactive”.
On the same count and under the same terms, the result for `C[C@@H]1O[C@H](C[N+](C)(C)C)C[C@H]1O` reads “inactive”; that for `NC(=NCCC[C@H](N)C(=O)O)N[N+](=O)[O-]`, “inactive”.
Same read-out and setting: the result for `C[N+]1(C)C2CCC1CC(OC(=O)C(CO)c1ccccc1)C2` (stereo unspecified) reads “inactive”.

A short description of the next experiment: qHTS for Inhibitors of the Functional Ribonucleoprotein Complex (vRNP) of Lassa (LASV) Arenavirus: Viability assay - alamar blue signal for LASV Primary Screen (AID 1347083). Also: nearly all actives have a fitted effect of over 80% in size. The conditions noted are these: cell viability, alamar blue fluorescence (LASV minigenome counter-screen); series mostly up to 57.5 µM.
Turning to `COc1cc(C(O)CN)ccc1O` (stereo unspecified), the Potency result was “inactive”.
Still for that read-out and setting: with `NC(=O)CN1CC(O)CC1=O` (stereo unspecified) the entry was “inactive”; with `O=C(Cc1ccc(Cl)c(Cl)c1)N1CCCCC1CN1CCCC1` (stereo unspecified), “inactive”; with `NCc1cc(=O)[nH]o1`, “inactive”.
The same measure, in the same setting: the result for `C[C@]12CCC3C(CC[C@H]4C[C@H](O)CC[C@]34C)C1CC[C@@H]2C(=O)CO` (stereo partly specified) reads “inactive”.
Take `NC1CCc2cc(O)c(O)cc2C1` (stereo unspecified): the Potency entry was “inactive”.
Still for that read-out and setting: the result for `CNCCc1ccc(O)c(O)c1` reads “inactive”; that for `O=C(O)Cc1cnc[nH]1`, “inactive”.
On the same count and under the same terms, the result for `NC(N)=NOCCC(N)C(=O)O` (stereo unspecified) reads “inactive”; that for `O=C(O)CC[N+](=O)[O-]`, “inactive”; that for `C[C@@H](N)Cc1cnc[nH]1`, “inactive”.
`CC(=O)NCCc1c[nH]c2ccccc12`: the Potency entry was “inactive”.
Still for that read-out and setting: the result for `CCCCc1ccc(C(=O)O)nc1` reads “inactive”.
On the same count and under the same terms, with `Cn1cnc(CCN)c1` the entry was “inactive”.
Still for that read-out and setting: with `CC(C)Oc1cccnc1N(C)C1CCN(Cc2ccccc2)CC1` the entry was “inactive”.
As for `NCCc1c[nH]c2ccc(O)cc12`, the Potency result was “inactive”.
Same read-out and setting: with `CNCCc1c[nH]c2ccc(O)cc12` the entry was “inactive”; with `CS(=N)(=O)CC[C@H](N)C(=O)O` (stereo partly specified), “inactive”.
On the same count and under the same terms, with `CCCN(CCC)C1CCc2ccc(O)cc2C1` (stereo unspecified) the entry was “inactive”; with `Clc1cnc(Oc2ccc(Oc3ncc(Cl)cc3Cl)cc2)c(Cl)c1`, “inactive”; with `c1ccc2sc(C3(N4CCCCC4)CCCCC3)cc2c1`, “inactive”.
In the case of `c1ccc(C2(c3ccccc3)CC2C2=NCCN2)cc1` (stereo unspecified), the Potency result is “inactive”.
Turning to `C[C@]12N[C@H](Cc3ccccc31)c1ccccc12`, the Potency result was “inactive”.
Same read-out and setting: the result for `Cc1nccc2c1[nH]c1ccccc12` reads “inactive”; that for `S=C(NC1CCCCC1)N1CCC(c2cnc[nH]2)CC1`, “inactive”.
Still for that read-out and setting: the result for `NC(CP(=O)(O)O)C(=O)O` (stereo unspecified) reads “inactive”; that for `C=CCN1CC[C@]23CCCCC2[C@H]1Cc1ccc(O)cc13` (stereo partly specified), “inactive”; that for `CCCN1CCO[C@@H]2c3cc(O)ccc3OC[C@H]21`, “inactive”.
As for `CC(=O)[C@H]1CCC2C3CC[C@H]4C[C@H](O)CC[C@]4(C)C3CC[C@@]21C` (stereo partly specified), the Potency entry was “inactive”.
On the same count and under the same terms, the result for `CCCN1CCC[C@H](c2cccc(O)c2)C1` reads “inactive”; that for `O=C1CCCN1CC#CCN1CCCC1`, “inactive”.
The same measure, in the same setting: with `CC(C)NC(C)Cc1ccc(I)cc1` (stereo unspecified) the entry was “inactive”.
The same measure, in the same setting: with `NCCc1c[nH]c2ccccc12` the entry was “inactive”.
Take `NC(CCP(=O)(O)O)C(=O)O` (stereo unspecified): the Potency entry was “inactive”.
Still for that read-out and setting: the result for `C[C@@H]1O[C@H](C[N+](C)(C)C)C[C@H]1O` reads “inactive”; that for `NC(=NCCC[C@H](N)C(=O)O)N[N+](=O)[O-]`, “inactive”; that for `C[N+]1(C)C2CCC1CC(OC(=O)C(CO)c1ccccc1)C2` (stereo unspecified), “inactive”.

The nature of the next experiment: qHTS for Inhibitors of the Functional Ribonucleoprotein Complex (vRNP) of Lymphocytic Choriomeningitis Arenaviruses (LCMV): Viability assay - alamar blue signal for LCMV Primary Screen (AID 1347085). Also: nearly all actives have a fitted effect of over 80% in size. The conditions noted are these: alamar blue viability counter-screen, LCMV vRNP screen cells; series mostly up to 57.5 µM.
As for `COc1cc(C(O)CN)ccc1O` (stereo unspecified), the Potency entry is “inactive”.
Still for that read-out and setting: the result for `NC(=O)CN1CC(O)CC1=O` (stereo unspecified) reads “inactive”; that for `O=C(Cc1ccc(Cl)c(Cl)c1)N1CCCCC1CN1CCCC1` (stereo unspecified), “inactive”.
Still for that read-out and setting: the result for `NCc1cc(=O)[nH]o1` reads “inactive”.
Same read-out and setting: with `C[C@]12CCC3C(CC[C@H]4C[C@H](O)CC[C@]34C)C1CC[C@@H]2C(=O)CO` (stereo partly specified) the entry was “inactive”; with `NC1CCc2cc(O)c(O)cc2C1` (stereo unspecified), “inactive”.
Take `CNCCc1ccc(O)c(O)c1`: the Potency result is “inactive”.
Still for that read-out and setting: the result for `O=C(O)Cc1cnc[nH]1` reads “inactive”; that for `NC(N)=NOCCC(N)C(=O)O` (stereo unspecified), “inactive”; that for `O=C(O)CC[N+](=O)[O-]`, “inactive”.
In the case of `C[C@@H](N)Cc1cnc[nH]1`, the Potency result was “inactive”.
On the same count and under the same terms, the result for `CC(=O)NCCc1c[nH]c2ccccc12` reads “inactive”; that for `CCCCc1ccc(C(=O)O)nc1`, “inactive”.
Still for that read-out and setting: the result for `Cn1cnc(CCN)c1` reads “inactive”; that for `CC(C)Oc1cccnc1N(C)C1CCN(Cc2ccccc2)CC1`, “inactive”.
The same measure, in the same setting: with `NCCc1c[nH]c2ccc(O)cc12` the entry was “inactive”.
Consider `CNCCc1c[nH]c2ccc(O)cc12`, for which the Potency entry was “inactive”.
Regarding `CS(=N)(=O)CC[C@H](N)C(=O)O` (stereo partly specified), the Potency entry was “inactive”.
Same read-out and setting: with `CCCN(CCC)C1CCc2ccc(O)cc2C1` (stereo unspecified) the entry was “inactive”; with `Clc1cnc(Oc2ccc(Oc3ncc(Cl)cc3Cl)cc2)c(Cl)c1`, “inactive”; with `c1ccc2sc(C3(N4CCCCC4)CCCCC3)cc2c1`, “inactive”.
The same measure, in the same setting: the result for `c1ccc(C2(c3ccccc3)CC2C2=NCCN2)cc1` (stereo unspecified) reads “inactive”; that for `C[C@]12N[C@H](Cc3ccccc31)c1ccccc12`, “inactive”.
Same read-out and setting: with `Cc1nccc2c1[nH]c1ccccc12` the entry was “inactive”; with `S=C(NC1CCCCC1)N1CCC(c2cnc[nH]2)CC1`, “inactive”.
Consider `NC(CP(=O)(O)O)C(=O)O` (stereo unspecified), for which the Potency entry is “inactive”.
The same measure, in the same setting: the result for `C=CCN1CC[C@]23CCCCC2[C@H]1Cc1ccc(O)cc13` (stereo partly specified) reads “inactive”.
Consider `CCCN1CCO[C@@H]2c3cc(O)ccc3OC[C@H]21`, for which the Potency entry was “inactive”.
The same measure, in the same setting: with `CC(=O)[C@H]1CCC2C3CC[C@H]4C[C@H](O)CC[C@]4(C)C3CC[C@@]21C` (stereo partly specified) the entry was “inactive”.
The same measure, in the same setting: the result for `CCCN1CCC[C@H](c2cccc(O)c2)C1` reads “inactive”.
Regarding `O=C1CCCN1CC#CCN1CCCC1`, the Potency entry was “inactive”.
Same read-out and setting: the result for `CC(C)NC(C)Cc1ccc(I)cc1` (stereo unspecified) reads “inactive”; that for `NCCc1c[nH]c2ccccc12`, “inactive”.
Still for that read-out and setting: the result for `NC(CCP(=O)(O)O)C(=O)O` (stereo unspecified) reads “inactive”; that for `C[C@@H]1O[C@H](C[N+](C)(C)C)C[C@H]1O`, “inactive”.
On the same count and under the same terms, the result for `NC(=NCCC[C@H](N)C(=O)O)N[N+](=O)[O-]` reads “inactive”; that for `C[N+]1(C)C2CCC1CC(OC(=O)C(CO)c1ccccc1)C2` (stereo unspecified), “inactive”.
